The values that follow come from ChEMBL document CHEMBL4513216, “Probing the Open Global Health Chemical Diversity Library for Multistage-Active Starting Points for Next-Generation Antimalarials” (ACS Infect Dis, 2020).

Among all 69,000 compounds or so, about 8,600 (12%) showed an effect of 50% or more. This excerpt belongs to a sample that is enriched for strong results.

This assay relates to Plasmodium berghei. As to the kind of experiment: Screen against P. berghei liver stage (PbLuc), transformed with Luciferase, at 10uM. As to conditions: tested at 10 uM. Type of assay: functional, HepG2.
Turning to `CC(NC(=O)NCCCN(C(C)C)S(C)(=O)=O)c1ccncc1` (stereo not given), the INHIBITION was found to be -11.4%.
Then `Cc1ccc(N2CCC(NCc3cnc(C4CCC4)s3)CC2)nc1`, with 34.7%; and `CC(Oc1cc(Cl)cc(Cl)c1)C(=O)NCCS(N)(=O)=O` (stereo not given), with 34.7%.
On to `Cc1cc(C(=O)N2CCc3nc(N4CCCC4)nc(C)c3CC2)c(C)o1`, for which the INHIBITION is given as 67.5%.
As to `Nc1c(N2CCOCC2)ncnc1N1CCOCC1`, the INHIBITION is given as 50%.
Turning to `CC(Cn1cccn1)NC(=O)C1=Cc2ccccc2OC1` (stereo not given), the INHIBITION was -40.7%.
`Cc1cnn(CCC(=O)N2CCCN(c3nc(C)cs3)CC2)c1`: the INHIBITION was 17.4%.
Turning to `CC(C)c1cc(NC(CO)CO)n2nccc2n1`, the INHIBITION is recorded as 33.2%.
Regarding `Cn1cnnc1CN1CCC2(CCC(=O)N(Cc3ccccn3)C2)CC1`, the INHIBITION came out at -42.2%.
For `CN(Cc1ccccc1)CC(C)(C)NC(=O)c1cnccn1`, the INHIBITION was found to be 64.5%.
Turning to `COc1cc(CNc2cnn(CCN3CCOCC3)c2)cc(OC)c1`, the INHIBITION amounted to 1.74%.
For `CN1CCN(C(=O)c2occc2CN2C(=O)Cc3ccccc32)CC1`, the INHIBITION is 37.9%.
Then `CN1CCN(C)C2(CCN(C(=O)CC(F)(F)F)CC2)C1=O`, with 27.5%; and `O=C1CC(c2ccsc2)c2cnn(C3CCCC3)c2N1` (stereo not given), with 6.09%; and `COc1cc(F)cc(NC(=O)NCc2cccc(N(C)C)n2)c1`, with 55.3%.
For `COCCc1noc(CN2CCCC2Cn2nc(C)nc2C)n1` (stereo not given), the INHIBITION was 64.8%.
For the compound `CC(NCc1cccc(Cl)c1)c1ccc(OCC(=O)NC2CC2)cc1` (stereo not given), the INHIBITION was 13.3%.
Regarding `O=C(c1ccnnc1)N1CC[C@H]2C[C@H](c3ccncn3)O[C@@H]2C1`, the INHIBITION is 25.2%.
As to `O=C(Nc1ccc(Br)cc1F)c1cc(CN2CCOCC2)on1`, the INHIBITION came to -43.7%.
On to `Cn1cc(C(=O)N2CCN(c3ncccn3)CC2)ccc1=O`, for which the INHIBITION came out at 28.8%.
Then `COc1cccc(CCN2C[C@H]3CCNCC[C@H]3S2(=O)=O)c1`, with 24.6%; and `Cc1cc(NC(=O)CNCc2csc(-c3cnccn3)n2)ccc1Cl`, with 52.2%; and `Cc1ccccc1CCCN(C)S(C)(=O)=O`, with 24.2%.
Turning to `COC(=O)CN(C(=O)C(C)c1c(F)cccc1F)c1cccc(C)n1` (stereo not given), the INHIBITION stood at 76%.
Then `CCc1cnc(CN(C)C2CCN(CC3CCC3)C2)o1` (stereo not given), with -0.532%; and `CN1CCN2C[C@@H](CO)[C@H](c3ccccc3)[C@H]2C1`, with 17.7%; and `CC(C)(C)c1nnc2n1C(C(=O)N1CCN(c3ncccn3)CC1)CC2` (stereo not given), with 14.3%.
With `CN(C)Cc1csc(-c2nccn2Cc2ccc(C(=O)O)cc2)c1`, the INHIBITION is given as 37.4%.
Then `CNC(=O)[C@@H](c1ccccc1OC)N1CCC[C@H]1C(=O)NC1CC1`, with 35.4%; and `Cc1csc(CNC(=O)NC(C)c2ccc3c(c2)CCC(=O)N3)n1` (stereo not given), with 9.64%; and `COc1cccc2sc(N3CCN(C(=O)c4cc(C)on4)CC3)nc12`, with 17.1%.
Turning to `CC(C)Nc1nc2c(s1)C(=O)CN(C(=O)NCCc1ccccc1)C2`, the INHIBITION is -7.79%.
For `Cc1cnn(CCNCc2nnc(Cc3ccccc3)o2)c1`, the INHIBITION is on record as 2.97%.
Take `Cc1cccc(N2CCN(Cc3nc(CC4CC4)no3)CC2)n1`: the INHIBITION is reported as 32.7%.
Under `Cc1noc([C@@H]2C[C@H]3OCC[C@H]3N(CC3CCCC3)C2)n1` stands 29.9%; under `COc1ccc2c(c1)CN(CC1CC1)C(=O)CCN2CC(C)(C)O`, 23.7%.
Then `O=C(NC1CC1)c1cnc(-c2noc3cc(N4CCCCC4)ccc23)s1`, with 95.5%; and `COCC(=O)N1CCCC(c2csc(NC(C)=O)n2)C1` (stereo not given), with -55%; and `COc1ccc(N2CCN(C(=O)C3[C@H]4CNC[C@@H]34)CC2(C)C)cc1` (stereo not given in full), with 35.3%.
For `c1cnnc(N2CCCC2CNCc2cscn2)c1` (stereo not given), the INHIBITION stood at -56.1835%.
For `Cc1nn(C)c2ncnc(N3CCCC(OCc4cccnc4)C3)c12` (stereo not given), the INHIBITION worked out at 25.1%.
`O=C(C1CC1)N1C[C@@H](F)[C@@H](OCc2nc3ccccc3[nH]2)C1`: the INHIBITION came to 7.85%.
Take `Cc1ccc(S(=O)(=O)NC(CO)CC(C)C)cc1N(C)C` (stereo not given): the INHIBITION is given as 31.7%.
Regarding `Cn1ccnc1CN1CCCC(CO)(CCc2ccccc2)C1` (stereo not given), the INHIBITION amounted to 16.6%.
For `CCn1cc(C(=O)Nc2ccccc2C(=O)OC)cn1`, the INHIBITION was 21.5%.
Regarding `CCC1CN(CCCO)c2ccccc2O1` (stereo not given), the INHIBITION came to 29.8%.
Take `Cc1ncsc1CCN(C)C(=O)CN1CCCCCC1=O`: the INHIBITION is 30.8%.
Take `CCS(=O)(=O)N1Cc2ncn(CC3CC3)c2C(COCC2CC2)C1` (stereo not given): the INHIBITION is 9.51%.
Turning to `CCS(=O)(=O)N1CCC2(CCN(Cc3cccc(OC)c3)CC2)CC1`, the INHIBITION is on record as 34.6%.
Under `Cc1csc(N2CCN(C(=O)C3(C#N)CCCC3)CC2)n1` stands -9.75%; under `COCCn1ccc2c(NC(=O)c3n[nH]c4c3CCC4)cccc21`, 9.57%; under `Cc1c(C2CCCN(C(=O)c3cccnc3)C2)n2c(nc1=O)CCC2` (stereo not given), -73.1%.
Take `O=C(Nc1ccccc1N1CCOC1=O)N1CCc2sccc2C1`: the INHIBITION was 18.4%.
Under `CCc1cnc(N)nc1NCCN1CCCCC1` stands 5.14%; under `Cc1cc2ccccc2n1CCC(=O)NCCS(C)(=O)=O`, 0.426%.
As for `CN(Cc1cccc(OC(F)(F)F)c1)C(=O)c1cnsn1`, the INHIBITION came to 68.6%.
Turning to `Cc1ncc2c(n1)CN(Cc1nc(C)c(C)o1)CC2`, the INHIBITION worked out at 38%.
Under `Cc1ccsc1C1CC(=O)Nc2c1cnn2C(C)C` (stereo not given) stands 11.9%; under `CC(=O)N1CCCC1c1cncc(Oc2ccc(F)cc2)n1` (stereo not given), 11.1%; under `Cc1ccc(C(NC(=O)C2CCC(O)CC2)c2cccnc2)cc1C` (stereo not given), 7.84%.
Then `CS(=O)(=O)N1C[C@@H](O)[C@H](N2CCN(c3ccccc3)CC2)C1`, with -18.8%.
Regarding `O=C(NCCNc1ncccn1)N1CCCC1c1ccncc1` (stereo not given), the INHIBITION amounted to 11.8%.
As for `CCC(C)(COc1ncccc1Cl)NCC(=O)NC1CCCCC1` (stereo not given), the INHIBITION amounted to 68.5%.
As to `c1ccc(CN2CCOC3CNCC[C@H]32)cc1` (stereo not given in full), the INHIBITION is given as 55.5%.
Under `CCn1c(C)cc(C(=O)N2CCC(Nc3ccc(C)nn3)CC2)c1C` stands 32.9%.
Take `Cc1nnc(N2CCCC3(CN(Cc4nccs4)CCO3)C2)o1` (stereo not given): the INHIBITION is 8.67%.
With `CS(=O)(=O)Cc1nc(CN2CCc3ccccc3CC2)cs1`, the INHIBITION is 56.5%.
For `O=C(NCC1Cn2nnc(-c3ccncc3)c2CO1)c1ccc[nH]1` (stereo not given), the INHIBITION is 31.4%.
In the case of `O=C(NCc1ccccc1)[C@H]1C[C@H]2CN(S(=O)(=O)C3CC3)C[C@@H]1O2`, the INHIBITION stood at 31.8%.
Turning to `CC[S+]([O-])CCc1nc(CC(C)C)nn1-c1ccc2c(c1)OCCO2` (stereo not given), the INHIBITION was 30.3%.
Consider `CC(C)NC(=O)N1CCC2(CC1)Cc1ccccc1CN(C)C2=O`, for which the INHIBITION is on record as -6.25%.
Then `CC(C)CCC(=O)N1CC[C@@H]2[C@H](CC1)N(S(C)(=O)=O)CCS2(=O)=O`, with -31.9%; and `O=C(O)c1cncc(Cc2cccc(F)c2)c1`, with -19.7%.
Under `O=C(CCn1ccc2cc(Br)ccc21)NC[C@@H]1CCCN2CCCC[C@H]12` stands 49%; under `COc1ccc(-n2ncc(C(C)NCc3cnc(SC)nc3)c2C)cc1` (stereo not given), 7.6%.
As to `CS(=O)(=O)N1CCC(NC(=O)COc2ccc(Cl)cc2)CC1`, the INHIBITION was -61.4%.
Then `CC1N(c2cnn(C)c2)C(=O)COC12CCN(Cc1ccco1)CC2` (stereo not given), with 16.6%; and `Cc1ccc(C(=O)N2CCc3c(COCC4CC4)cncc3C2)o1`, with 88.2%.
`CCOC(=O)c1sc2ccsc2c1CNC(=O)C(C)(C)C#N`: the INHIBITION is recorded as 20.6%.
Under `O=C(N1CCCC1)N1CCC(Nc2ccncn2)CC1` stands 34.1%.
Under `O=C1NCC2CN(Cc3ccccc3OCc3ccccn3)CCN12` (stereo not given) stands 50.3%; under `O=C1NCCN1C1CCN(Cc2coc(-c3ccccc3)n2)CC1`, 33.3%; under `Cc1nc(C2CN(Cc3scnc3C)CCO2)cc(N(C)C)n1` (stereo not given), 68.9%.
On to `CCc1ccc(CN2CCc3ncnc(-c4cccnc4)c3CC2)o1`, for which the INHIBITION is given as -48.8%.
Then `CC(C)CNC(=O)CC1(Cn2cnnn2)CCCCC1`, with 67.3%.
With `O=C(NCc1cccc(F)c1)N1CCc2ncnc(NC3CC3)c2CC1`, the INHIBITION is 16.8%.
Turning to `CNc1cncc(C2CCCN2Cc2ccccn2)n1` (stereo not given), the INHIBITION was 35.8%.
For the compound `CNS(=O)(=O)c1ccc(CNC(=O)NCC2CCOC2)cc1` (stereo not given), the INHIBITION is 21.9%.
As to `Cc1cc(N2CCC(N(C)C(=O)c3sccc3C)CC2)nc(C)n1`, the INHIBITION is recorded as 68.6%.
Under `CCS(=O)(=O)N1CCN(C(C)c2ccccc2OC)CC1` (stereo not given) stands 13.5%.
Under `Cc1ccnc(NC(=O)C(C)Cn2cncn2)c1` (stereo not given) stands 28.4%.
`O=C(C1CCCC1)N1CCC(c2ncc3c(n2)CCNC3)C1` (stereo not given): the INHIBITION amounted to -32.2%.
In the case of `c1ccc(O[C@@H]2CC[C@H]3[C@H]2OCCN3CC2CCOCC2)nc1`, the INHIBITION amounted to 56.1%.
Under `CC(=O)N1CCc2c(nc(N(C)C)nc2NCc2cccs2)C1` stands 61.9%.
`CCc1n[nH]c(C2CN(Cc3nnc(C4CC4)o3)CCO2)n1` (stereo not given): the INHIBITION is listed as 13.3%.
Then `O=C(NCc1nc(NC2CCCC2)c2cc(Cl)ccc2n1)c1cscn1`, with 54.6%.
On to `CNC(=O)c1ccc(OC)c(NCc2noc(-c3cccs3)n2)c1`, for which the INHIBITION was 10%.
With `CC(=O)NCC(=O)N1CCc2c(CNc3ncccn3)cncc2C1`, the INHIBITION amounted to -2.17%.
As for `CC1CCCCN1CCNC(=O)c1ccn(-c2cccc(F)c2)n1` (stereo not given), the INHIBITION was 16.8%.
Take `Nc1cc(-c2cccs2)nn(CC(=O)NCC2CCCCC2)c1=O`: the INHIBITION is given as 6.32%.
Turning to `COc1ccnc(N2CCN(C(=O)Cc3csc(C)n3)CC2)n1`, the INHIBITION was -55.4%.
Turning to `CCn1cc(CN2CCC(c3nnc(CN(C)C)n3CC)CC2)cn1`, the INHIBITION is on record as 15.1%.
On to `Cc1ccc(CN2CCC[C@@H]3CN(C(=O)c4ccco4)C[C@@H]32)o1`, for which the INHIBITION is given as -2.35%.
Regarding `COCCNC(=O)[C@H]1CN(Cc2cccs2)C[C@H]2OCC[C@@H]12`, the INHIBITION stood at 43.9%.
Under `CN(Cc1ncc[nH]1)C(=O)C(C)(C)NC(=O)c1cccs1` stands 9.79%; under `CN(C)C(=O)CCC[S+]([O-])Cc1cc(Cl)ccc1Cl` (stereo not given), 57.3%.
As for `O=C(CN1CC(c2nc(-c3cccs3)no2)C1)NCC1CCCO1` (stereo not given), the INHIBITION was 32.1%.
Then `COc1ccc(CN(Cc2cncn2C)CC2CCCO2)c(OC)c1` (stereo not given), with 50%.
On to `Cc1nc(CO[C@@H]2CN(Cc3cnn(C)c3)[C@@H]3COC[C@@H]32)cs1`, for which the INHIBITION was found to be 50.1%.
For `CCCc1csc(-c2ccc(S(C)(=O)=O)cc2)n1`, the INHIBITION is recorded as -39.1%.
Regarding `COCCNc1cc(-c2cccc(C(=O)O)c2C)c2cc[nH]c2n1`, the INHIBITION came out at 58.5%.
As to `O=C(Nc1ccccc1)C1CN(CC2CC2)CC12CCOCC2` (stereo not given), the INHIBITION is on record as 4.2%.
For `O=C(Cn1cc(-c2ccccc2)ncc1=O)Nc1nccs1`, the INHIBITION is recorded as -13.6%.
Turning to `Cc1c[nH]c(CN(C)c2nc(C3CCCC3)nc3c2cnn3C)n1`, the INHIBITION came out at 60.1%.
For the compound `CC(C)CC(=O)N1CC[C@H]2N(C)CC[C@@]2(C(=O)Nc2cccnc2)CC1`, the INHIBITION is 26.7%.
